Screens deposited in PubChem by NMMLSC.
Only some compounds are listed: those with a hit (about 2.9% of all), similar ones and a draw of the others.
Beta2AR agonist = activates human beta-2 adrenergic receptor causing internalization; actives 0.43% (n = 340,000); AID 504454; response, % (concentration not given with the values); P07550; Am2.2-beta2AR cells, FAP receptor internalization, flow cytometry;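 active = response above a set limit, near 3 SD of response in nonfluorescent compounds, cut at about 42% in these data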
MEKK2mut PB1 HTS = signal of MEK5 binding to mutant human MEKK2 PB1 domain | AID 1530 | bead flow cytometry, Alexa488-MEK5 binding to MEKK2 mutant | percent response, % at 10 µM | actives 0.35% (n = 290,000); in the data active = percent response above about 24%, passing the limit was not always enough
MEKK2wt PB1 HTS = raises or lowers MEK5 binding to wildtype human MEKK2 PB1 domain. Q9Y2U5. bead flow cytometry, Alexa488-MEK5 binding to MEKK2 WT; actives lie on both sides. actives 1.1% (n = 290,000). binding response (% of control), % at 10 µM. AID 1531; in the data active = binding response below about 67% or above about 130%
GRK2 inh = inhibitors of human GRK2 displacing RNA aptamer; inhibition of aptamer binding, % at 10 µM; P25098; actives 0.59% (n = 330,000); bead flow cytometry, FAM-aptamer displacement from GRK2;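 active = inhibition of aptamer binding above 40%, roughly 3 SD of noise, on plates passing a quality check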;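 note: median bead fluorescence of bound FAM aptamer so fluorescent compounds give negative values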
MEKK3 PB1 HTS = modulators (inhibitors or enhancers) of MEK5 binding to human MEKK3 PB1 domain. actives 1.4% (n = 290,000). bead-based flow cytometry, Alexa488-MEK5 binding to MEKK3; actives lie on both sides; 0 = blocked by unlabeled MEK5, 100 = vehicle. binding response (% of control), % at 10 µM. AID 1529. Q99759;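 active = binding response more than 3 SD above or below the average of its plate-row segment, actives on both sides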;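 note: Alexa488 bead fluorescence after subtracting the streptavidin-only scavenger bead signal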
Target sequence (Q99759 whole entry, looked up, the tested form may be a part): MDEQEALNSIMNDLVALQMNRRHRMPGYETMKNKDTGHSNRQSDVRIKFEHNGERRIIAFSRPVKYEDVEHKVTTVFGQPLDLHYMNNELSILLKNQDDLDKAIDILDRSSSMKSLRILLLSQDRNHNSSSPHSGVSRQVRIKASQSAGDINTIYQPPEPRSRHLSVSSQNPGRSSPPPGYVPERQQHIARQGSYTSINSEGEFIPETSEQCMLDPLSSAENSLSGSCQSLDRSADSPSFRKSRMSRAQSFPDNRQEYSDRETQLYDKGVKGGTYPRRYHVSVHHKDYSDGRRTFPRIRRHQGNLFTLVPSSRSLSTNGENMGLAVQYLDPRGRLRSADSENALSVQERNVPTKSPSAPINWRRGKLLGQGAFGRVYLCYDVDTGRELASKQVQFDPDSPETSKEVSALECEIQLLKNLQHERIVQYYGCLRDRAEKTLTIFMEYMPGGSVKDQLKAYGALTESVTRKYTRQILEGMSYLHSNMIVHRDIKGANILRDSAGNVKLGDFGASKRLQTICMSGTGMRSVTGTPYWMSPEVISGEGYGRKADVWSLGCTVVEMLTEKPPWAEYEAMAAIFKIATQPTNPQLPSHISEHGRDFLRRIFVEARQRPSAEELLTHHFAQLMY
MEKK2wt confirm = raises or lowers MEK5 binding to wildtype human MEKK2, retest. shares compounds with MEKK3 PB1 HTS. actives 2.4% (n = 5,900). bead flow cytometry, Alexa488-MEK5 binding to MEKK2 WT; actives lie on both sides. binding response (% of control), % at 10 µM. AID 1892; in the data active = binding response below about 16% or above about 210%; inactive = in between
MEKK2mut-MEK5 = signal of MEK5 binding to mutant human MEKK2, retest | shares compounds with MEKK3 PB1 HTS | bead flow cytometry, Alexa488-MEK5 binding to MEKK2 mutant | percent response, % at 10 µM | actives 2% (n = 5,900) | AID 1893; in the data active = percent response mostly above about 71%, no sharp cut-off; inactive = mostly below about 38%;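 note: higher means compound restores mutant binding toward wildtype level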
MEKK3-MEK5 inh = confirmation of inhibitors of MEK5 binding to human MEKK3 | shares compounds with MEKK3 PB1 HTS | AID 1894 | binding response (% of control), % at 10 µM | actives 1.8% (n = 5,900) | bead flow cytometry, Alexa488-MEK5 binding to MEKK3; hits give low values;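 active = binding response below 72% of control, or above a set upper limit, though filed actives all read lower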;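 note: 100% = DMSO only wells and 0% = binding blocked by excess unlabeled MEK5; lower values mean stronger disruption of MEK5 binding to MEKK3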
An asterisk follows results filed as active; [ ] = another dose, or the depositor's remark.

`COc1cc(CCCN2C(=O)C(=O)NC[C@@H]2C(C)O)cc(OC)c1OC` (some centres not stated) gave Beta2AR agonist -4, MEKK2mut PB1 HTS 4, MEKK2wt PB1 HTS 2.0*[inhibitor], GRK2 inh 3, MEKK3 PB1 HTS 2.0*[inhibitor], MEKK2wt confirm 102, MEKK2mut-MEK5 -4 and MEKK3-MEK5 inh 97.
CCOC(=O)/C(C#N)=C/c1ccc(OCC(=O)Nc2ccc(OC)cc2)c(OC)c1 was read as Beta2AR agonist 6, MEKK2mut PB1 HTS 4, MEKK2wt PB1 HTS 119, GRK2 inh 0, MEKK3 PB1 HTS 124*, MEKK2wt confirm 100, MEKK2mut-MEK5 0 and MEKK3-MEK5 inh 99.
Screening O=C(CSCC(=O)N1CCOCC1)Nc1nc(-c2ccccc2)cs1 returned Beta2AR agonist -4, MEKK2mut PB1 HTS 22, MEKK2wt PB1 HTS 118, GRK2 inh 1, MEKK3 PB1 HTS 131*, MEKK2wt confirm 96, MEKK2mut-MEK5 -1 and MEKK3-MEK5 inh 98.
`CCn1ccnc1CNCc1ccc(OCC(O)CN(C)Cc2ccccc2)cc1` (configuration not stated) gave Beta2AR agonist 15, MEKK2mut PB1 HTS 34, MEKK2wt PB1 HTS 138*, GRK2 inh 0, MEKK3 PB1 HTS 102, MEKK2wt confirm 118, MEKK2mut-MEK5 23 and MEKK3-MEK5 inh 104.
CCOC(=O)N/N=C/c1cn(Cc2ccc(Cl)cc2)c2ccccc12 was read as Beta2AR agonist 4, MEKK2mut PB1 HTS 0, MEKK2wt PB1 HTS 98, GRK2 inh 0 and MEKK3 PB1 HTS 103.
CC(C)Cn1nc(C(=O)NCc2ccccc2CN2CCCC2)c2ccccc2c1=O was read as Beta2AR agonist 3 and GRK2 inh 0.
For O=c1[nH]c(CN2CCN(c3ccc(F)cc3)CC2)nc2ccccc12 the results were Beta2AR agonist -10, MEKK2mut PB1 HTS 9, MEKK2wt PB1 HTS 106, GRK2 inh 4 and MEKK3 PB1 HTS 108.
`Cc1cc(C)n(CCc2nc(-c3ccc(F)cc3)cs2)n1` gave Beta2AR agonist 7, MEKK2mut PB1 HTS 2, MEKK2wt PB1 HTS 104, GRK2 inh 3 and MEKK3 PB1 HTS 106.
Screening O=C(Cn1cnc2c(NC(=O)OCc3ccccc3)ncnc21)NCCN1CCOCC1 returned Beta2AR agonist -4 and GRK2 inh 3.
Screening O=C(CN1CCN(c2ccccc2)CC1)Nc1ccc(Oc2ccccc2)cc1 returned Beta2AR agonist -2, MEKK2mut PB1 HTS -15, MEKK2wt PB1 HTS 1.0*[inhibitor], GRK2 inh 3, MEKK3 PB1 HTS 2.0*[inhibitor], MEKK2wt confirm 114, MEKK2mut-MEK5 5 and MEKK3-MEK5 inh 108.
Screening Cc1ccc(-n2nc(C)c3c(C)c(CCC(=O)Nc4ccc(CN5CCCC5)cc4)c(C)nc32)cc1 returned MEKK2mut PB1 HTS 34, MEKK2wt PB1 HTS 191*, GRK2 inh 0, MEKK3 PB1 HTS 108, MEKK2wt confirm 177, MEKK2mut-MEK5 30 and MEKK3-MEK5 inh 106.
Screening Cc1cccc(C(=O)NC2CCN(CC(=O)Nc3ccccc3Cl)CC2)c1 returned Beta2AR agonist 1, MEKK2mut PB1 HTS -2, MEKK2wt PB1 HTS 99, GRK2 inh 0 and MEKK3 PB1 HTS 100.
`CCOc1cc(C2C(C#N)=C(N)Oc3n[nH]c(-c4ccccc4)c32)ccc1O` (configuration not stated) gave Beta2AR agonist 2, MEKK2mut PB1 HTS 8, MEKK2wt PB1 HTS 113, GRK2 inh 0, MEKK3 PB1 HTS 125*, MEKK2wt confirm 99, MEKK2mut-MEK5 -4 and MEKK3-MEK5 inh 101.
`Cc1cc(S(=O)(=O)Nc2ccc(C(=O)NCc3ccncc3)cc2)ccc1F` gave Beta2AR agonist 0 and GRK2 inh 0.
